Screens (PubChem)
Rows were chosen to be rich in hits. Some 1.2% of all compounds tested hit in one or more screens of this group.
RAD52 anneal inh: blocks human RAD52 DNA annealing | recombinant RAD52 DNA annealing, FRET fluorescence | inhibition, % at 18.7 µM | actives 0.46% (n = 360,000) | P43351 | AID 651710;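 active = every replicate showing at least 50% inhibition; inconclusive = mean inhibition at least 50% but not in every replicate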
N-glyco inh: blocks N-linked glycosylation in D54 reporter cells; D54 ERlucT glycosylation luciferase reporter, 24 h; percent of 100 nM tunicamycin response; reporter increase, % at 12.5 µM; actives 0.23% (n = 360,000); AID 588692;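 active = mean luciferase reporter signal, scaled so untreated is 0 and the glycosylation-blocking control 100, at or above a set limit in every replicate; inconclusive = mean reaches the limit but not every replicate does; inactive = mean below the limit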;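 also: luciferase carries N-glycosylation sites so blocking glycosylation raises the light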
NSD2 HMT inh: NSD2 (human) methyltransferase inhibition. actives 0.54% (n = 310,000). O96028. AID 743445. inhibition, % at 12.5 µM. NSD2 peptide methylation, AlphaScreen, 120 min; in the data active = inhibition above about 50%
CASP6 VEID inh: blocks human caspase-6 cleavage activity. P55212. purified caspase-6, Z-VEID-R110 cleavage fluorescence. inhibition, % at 12.5 µM. actives 0.53% (n = 350,000);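 active = mean inhibition across replicates at least about 35%, with every replicate also reaching that limit, limit read from the data; inconclusive = only one of the two criteria met; inactive = neither criterion met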
RAD54 branch: RAD54 (human) branch migration inhibition. Q92698. RAD54 Holliday junction branch migration, FAM/BHQ fluorescence. inhibition, % at 10.4 µM. actives 0.14% (n = 360,000);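 active = mean normalized replicate activity at least 40 and at least half of replicates scoring 40 or more; inconclusive = only one of the two criteria met; inactive = mean below 40 and under half of replicates reaching 40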;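 also: inhibitors cause a drop in the FAM fluorescence signal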
Target sequence (Q92698 whole entry, looked up): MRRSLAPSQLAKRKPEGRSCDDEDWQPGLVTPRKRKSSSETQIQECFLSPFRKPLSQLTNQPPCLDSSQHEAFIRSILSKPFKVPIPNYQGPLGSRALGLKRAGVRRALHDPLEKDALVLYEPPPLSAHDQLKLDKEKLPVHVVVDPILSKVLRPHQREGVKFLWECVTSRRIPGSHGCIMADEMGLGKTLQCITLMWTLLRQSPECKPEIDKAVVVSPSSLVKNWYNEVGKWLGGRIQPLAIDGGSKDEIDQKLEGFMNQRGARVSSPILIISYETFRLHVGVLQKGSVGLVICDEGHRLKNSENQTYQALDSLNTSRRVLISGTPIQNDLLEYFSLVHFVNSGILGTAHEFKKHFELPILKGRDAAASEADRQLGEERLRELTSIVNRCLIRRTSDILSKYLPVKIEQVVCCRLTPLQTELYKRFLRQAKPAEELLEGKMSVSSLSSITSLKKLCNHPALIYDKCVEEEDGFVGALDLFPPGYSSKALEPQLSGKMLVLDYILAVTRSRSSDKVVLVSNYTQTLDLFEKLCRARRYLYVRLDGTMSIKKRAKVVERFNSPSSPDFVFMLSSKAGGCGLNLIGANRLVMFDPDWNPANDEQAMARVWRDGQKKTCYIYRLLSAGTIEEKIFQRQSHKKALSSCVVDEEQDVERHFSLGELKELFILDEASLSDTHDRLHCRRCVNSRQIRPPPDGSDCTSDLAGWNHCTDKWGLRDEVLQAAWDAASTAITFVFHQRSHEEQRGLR
DNA binder FP: counter-screen for RAD52 inhibitors: DNA binding compounds; shares compounds with RAD52 anneal inh; Salmon sperm DNA/acridine orange FP displacement; AC50, µM; actives 8% (n = 1,000); AID 652128;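 active = fitted half-maximal concentration for signal loss at or below twice the highest dose tested, in every separate run, actives reach about 64 µM in these data; inconclusive = runs disagree, or flat partial signal loss, or poor fit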
Hits are given with their value; – = inactive; ? = inconclusive; · = no result shown.

SMILES	RAD52 anneal inh	N-glyco inh	NSD2 HMT inh	CASP6 VEID inh	RAD54 branch	DNA binder FP
O=C(Nc1ccc(F)cc1)N1C[C@@H]2[C@H](c3ccccc31)[C@H](CO)N2C(=O)c1ccncc1	·	·	·	·	–	·
COc1ccc2c3c(n(C)c2c1)[C@@H](CO)N(Cc1ccncc1)CC31CCN(C(=O)C2CCCC2)CC1	–	·	·	–	·	·
Nc1nc2c(ncn2[C@@H]2O[C@H](CNCc3ccc4ncccc4c3)[C@@H](O)[C@H]2O)c(=O)[nH]1	–	–	·	–	–	·
CN(C)Cc1cc(OCc2ccccc2)cc(CN(C)C)c1O	–	–	–	–	–	·
N#Cc1cccc(-c2ccc(C3[C@H]4CNC[C@@H]3N4S(=O)(=O)c3ccc(F)cc3)cc2)c1 (stereo not given in full)	–	·	·	–	·	·
CN(C)CCN(C(=O)c1ccc2ccccc2c1)c1nc2cc3c(cc2s1)OCO3	67	–	–	–	–	–
C[C@@H]1CN([C@H](C)CO)S(=O)(=O)c2ccc(C#CC3(O)CCCC3)cc2O[C@H]1CN(C)C(=O)c1cccnc1	–	·	·	–	–	·
CC[C@H](C)Cc1cn([C@@H](CCCN=C(N)N)C(=O)NCCCCCCCCCCC(=O)N2CCNCC2)nn1	52.0	–	·	–	–	–
O=c1[nH]c(Sc2ccc([N+](=O)[O-])cc2[N+](=O)[O-])nc2ccccc12	–	–	–	–	–	·
CCCCCCCCCCCCOC(=O)C[N+](C)(C)C	50	·	–	–	·	–
Cc1noc(C)c1NC(=O)Nc1cccc2c1O[C@H](CN(C)S(=O)(=O)c1ccc(Cl)cc1)[C@@H](C)CN([C@H](C)CO)C2=O	–	·	·	–	–	·
C=CC(=C)CC(NC)c1ccccc1 (stereo not given)	58.8	–	–	–	–	–
COc1ccc2c(c1OC)C[N+]1([O-])CCc3cc4c(cc3C1C2)OCO4 (stereo not given)	–	–	·	–	–	·
Cc1csc(=O)n1CCC(=O)OCc1nnc(-c2ccccc2)o1	–	–	–	–	–	·
C#CCOCCOCCOCCNc1nc(N2CCN(C(=O)[C@H]([C@@H](C)CC)n3cc([C@@H](N)CO)nn3)CC2)nc(N2CCN(C(=O)[C@H](CCCCN)n3cc([C@@H](N)C(C)CC)nn3)CC2)n1 (stereo not given in full)	57	–	·	–	–	–
CC=Cc1ccc2n(c1=O)C[C@@H]1[C@@H](CO)[C@H](C(=O)NCCC)[C@H]2N1CC1CCCC1 (mixture of isomers)	–	·	·	–	–	·
CCOc1cc(/C=C/c2cccc[n+]2C)ccc1O	72	–	–	–	–	–
O=C(CN1CCCCC1)Nc1ccc(N2CCCCCC2)cc1	62	–	–	–	·	–
CCCCCCCCCCOC(=O)Cn1c(COc2ccccc2)[n+](C)c2ccccc21	70.1	–	–	–	?	–
CCNC(=O)C1CC(=O)N(c2ccc(OCC)cc2)C1 (stereo not given)	·	–	–	·	–	·
COc1ccc2c(c1)CC1c3c(cc4c(c3-2)OCO4)CC[N+]1(C)[O-] (stereo not given)	82	–	·	–	61	?
CCOc1ncccc1C(=O)Nc1ccccc1N1CCOCC1	–	–	–	–	·	·
O=C(NC[C@H]1CC[C@@H]2[C@@H](CN2S(=O)(=O)c2ccccc2[N+](=O)[O-])O1)Nc1ccccc1	–	·	·	–	·	·
O=S(=O)(c1ccc(Cl)cc1)c1snnc1-c1ccccc1	·	–	–	·	–	·
Nc1ccc2nc[nH]c2c1	85	–	–	–	·	–
SMILES	RAD52 anneal inh	N-glyco inh	NSD2 HMT inh	CASP6 VEID inh	RAD54 branch	DNA binder FP
CCCCCCCCCCOC(=O)Cn1c(COc2cccc(C)c2)[n+](C)c2ccccc21	79.5	–	–	–	52.1	?
CC(C)NC(=O)N(C)C[C@@H]1Oc2cc(-c3cncnc3)ccc2S(=O)(=O)N([C@H](C)CO)C[C@@H]1C	–	·	·	–	–	·
CCOC(=O)c1c(NC(=O)C(NCCN(C)C)c2ccccc2)sc2c1CCCC2 (stereo not given)	63.5	–	–	–	–	–
Cc1ccc2c(c1)c1c(n2CC(O)Cn2nc(C)c(Br)c2C)CCCC1 (stereo not given)	·	–	–	·	–	·
C#CCOCCOCCOCCNc1nc(N2CCN(C(=O)[C@H](CCCCN)n3cc(CN)nn3)CC2)nc(N2CCN(C(=O)[C@H](CO)n3cc([C@@H](N)C(C)C)nn3)CC2)n1	60	–	·	–	–	–
Cc1ccccc1OCC(O)CNC1CCC(NCC(O)COc2ccccc2C)CC1 (stereo not given)	–	–	·	–	–	–
C=CCNc1nc(NCc2cccc(OC)c2)c2sc(-c3ccccc3)cc2n1	83	–	–	–	–	–
CN1CCC(N(C)C(=O)/C=C/c2cn(-c3ccccc3)nc2-c2cccs2)CC1	71	–	–	–	·	–
COCC#Cc1ccc([C@H]2[C@H](CO)N3CCCCN(C(=O)CN(C)C)C[C@@H]23)cc1	–	·	·	–	–	·
O=C(O)COc1ccccc1/C=C1\SC(=S)N(NC(=O)c2ccccc2O)C1=O	–	–	·	–	–	·
Cc1nc2cc(N)ccc2n1C1CCCCC1	90.6	–	–	–	·	–
COc1cc(/C=C2/C(=N)N3C(=NC2=O)SN=C3S(C)(=O)=O)ccc1OS(=O)(=O)c1ccc(C)cc1	–	–	–	–	–	·
Cc1ccc(-c2csc(N(CCCN(C)C)C(=O)c3ccco3)n2)cc1	63.7	–	–	–	·	–
Cc1ccc2c(c1)c1c(n2CC(O)CN2CCCCCC2)CCCC1 (stereo not given)	80.5	–	–	·	–	–
Cc1cc(C)c2nc(N(CCCN(C)C)C(=O)c3ccc4c(c3)CCCC4)sc2c1	58	·	–	–	·	–
CCC1=NN(C(=O)c2ccccc2Br)C(O)(c2ccc(Br)cc2)C1 (stereo not given)	–	–	–	–	–	·
COc1cc(OC)cc(C2=Cc3ccccc3C(CC(C)=O)N2c2ccc(C#CC3(N)CCCCC3)cc2)c1 (stereo not given)	91	·	·	–	·	–
O=C(Nc1ccc2nsnc2c1)N1CCCCCC1	·	–	–	·	–	·
COc1ccc(-c2c(-c3ccccc3)c(C(=O)C(=O)NCCCN(C)C)n3ccc4cc(OC)c(OC)cc4c23)cc1OC	94	–	–	–	81	–
COc1ccccc1N1CCN(S(=O)(=O)c2ccc3c(c2)NC(=O)C(C)S3)CC1 (stereo not given)	–	–	–	–	–	·
Cc1cc(C)nc(/N=C(\N)Nc2ccc(OCc3ccccc3)cc2)n1	55	48	–	–	·	–
C[C@@H]1CCCCO[C@@H](CN(C)S(=O)(=O)c2cccs2)[C@@H](C)CN([C@H](C)CO)C(=O)c2cc(NS(=O)(=O)c3cn(C)cn3)ccc2O1	–	·	·	–	–	·
O=C(NC(=S)Nc1ccccc1N1CCCCC1)c1ccco1	–	–	–	–	–	·
O=C(NCCCN1CCCC1)c1ccc2c(c1)N(Cc1cccc(Cl)c1)C(=O)c1ccccc1S2=O (stereo not given)	67	–	–	–	–	–
CN(C)CCCNC(=S)NCC(c1ccc(Cl)cc1Cl)c1c[nH]c2ccccc12 (stereo not given)	56	–	–	–	–	–
SMILES	RAD52 anneal inh	N-glyco inh	NSD2 HMT inh	CASP6 VEID inh	RAD54 branch	DNA binder FP
CCn1c(=O)c2cc(C(=O)NCCOC)sc2c2ccccc21	–	–	–	–	–	·
O=C(O)C[C@@H]1CC[C@@H](NC(=O)c2ccccc2F)[C@H](CO)O1	–	·	·	–	–	·
CN1CCN(c2ccc(NC(=O)c3ccc(-c4ccccc4F)o3)cc2)CC1	–	–	–	–	–	–
CN(C)S(=O)(=O)c1ccc(N2CCCC2)c(C(=O)Nc2nc3c(ccc4ccccc43)s2)c1	·	–	–	·	–	·
CCN(CC)CCOC(=O)c1ccc(N=CC2=C(O)CC(C)(C)CC2=O)cc1	70.9	–	·	–	·	–
O=C(C1CCCC1)N1CCC(CC2CC(c3ccc(Cl)cc3)=NO2)(C(=O)NCC2CCCCC2)CC1 (stereo not given)	99	–	·	–	–	–
